Assay results as given in PubChem BioAssay (NCI).
About 83,000 compounds went through this panel and 20% of them were active in at least one assay; those are over-represented in the sample as a whole.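 96-well plates, one dose, 48 hours. Percent growth reported; active if below 10.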 A number with no mark means an inactive call. The source made the active and inactive calls.

The compounds below were run on SK-MEL-5 melanoma (assay: NCI-60 one-dose screen, 48 h (100 = growth as untreated, 0 = no growth, -100 = all killed)). Settings: 10 µM unless noted.

SMILES	growth
CCN(CC)c1nc(SCC(=O)Nc2nc3ccc(C)cc3s2)nc(-c2ccccc2)c1C#N	90.2%
Cn1cc(-c2csc(-c3cccc(F)c3)n2)c2cccnc21	-86.1% [100 µM] (active)
CCN1CCN(c2cc(C)nc(NCc3cc(Nc4ccnc5cc(Cl)ccc45)ccc3F)n2)CC1	-85.5% (active)
CSc1n(Cc2ccc3ccccc3c2)c(C)c[n+]1Cc1ccc2ccccc2c1	-95.8% (active)
NC(=N\N=C/c1cccc([N+](=O)[O-])c1)/C(N)=N\N=C/c1cccc([N+](=O)[O-])c1	58.2%
COc1ccc(-c2csc(C3=C(O)CN(C(C)C)C3=N)n2)cc1OC	82.5%
COc1ccc(-c2ccc3c(c2)sc2nc(-c4ccc(F)cc4)cn23)cc1	33.1%
Cc1ccc(S(=O)(=O)NCC[C@@H]2C[C@H]2c2cc3ccccc3s2)cc1	102%
Cc1cccc(NC(=O)CSc2nc3ccccc3[nH]2)c1	103%
C[n+]1cc2cc(C(N)=O)[nH]c3c(=N)c(Cl)c(N)c1c23	79.2%
CCN(CC)CCCNc1ccc(Nc2ccc(OC)cc2)cc1	91.2%
O=C1C=C[C@]2(C[C@@H](c3cccc(C(F)(F)F)c3)O[C@@H](c3cccc(C(F)(F)F)c3)O2)O1	-58.2% (active)
Cc1nc2c(c(N3CCCc4ccccc43)n1)CCC2	-49% (active)
Cc1cc(Cl)nc(NCc2cc(Nc3ccnc4cc(Cl)ccc34)ccc2F)n1	56.5%
COc1ccc(NC(=O)CSc2nnc(-c3cc(-c4ccc(S(N)(=O)=O)cc4)nc4ccccc34)n2-c2ccccc2)cc1	74.6%
COc1ccc(-c2nc3ccc4[nH]ncc4c3c3c2CCCC3)cc1B(O)O	73.8%
CC/C=C\C[C@H](O)C/C=C1/C(=O)C=C[C@@H]1C/C=C\CCCCO	10.5%
O=C(/C=C/c1c(Cl)nc2sccn12)c1nccs1	95.6%
O=c1[nH]ccc2nc(N3CCC(O)CC3)nc(Nc3ccc(N4CCOCC4)cc3)c12	39%

SMILES	growth
COc1ccc2c(c1)CCCN2c1c2ccccc2nc2ccccc12	2.04% (active)
COc1ccc(N=C(c2ccccc2)C2C(=O)c3ccccc3C2=O)cc1	71.4%
Cc1c(O)cc(-c2cnc(N/N=C\c3ccc(Cl)cc3)s2)c(O)c1C	79.8%
NS(=O)(=O)c1ccc(-n2nc(C(=O)N/N=C\c3ccc(F)cc3)cc2-c2ccc(Cl)cc2)cc1	93.5%
CCN1CCN(c2nc(C)cc(NCc3cc(Nc4ccnc5cc(Cl)ccc45)ccc3F)n2)CC1	-96.4% (active)
COc1ccc2[nH]c(O)c(/C=c3/cc4c(c(-c5ccc(F)c(OC)c5)n3)=Nc3ccccc3-4)c2c1	57.2%
CCCCCS(=O)(=O)Nc1ccc(C(=O)O)cc1	100%
CN(C)CC1C(=O)O[C@H]2[C@H]1CC/C(COC(=O)c1cc3ccccc3[nH]1)=C\CC[C@@]1(C)O[C@@H]21 (some centres undefined)	-98.6% (active)
N#CC1=C(c2ccc(Br)cc2)NC(SCC(=O)c2ccc(Br)cc2)NC1=O (centres undefined)	110%
O=c1c2c3c(sc2n2c(-c4cn(-c5ccccc5)nc4-c4ccc(Cl)cc4)nnc2n1Cc1ccccc1)CCCC3	95.8%
COc1cc(/C=C/C(=O)c2cccc(-n3cc(-c4ccccc4)[nH]c3=O)c2)ccc1O	68.5%
CCCCCCCCCOc1c(OC)cc(C2CC(=O)Nc3c2c(C)nn3-c2nc3ccccc3[nH]2)cc1OC (centres undefined)	-99.4% (active)
Cc1ccc2c(c1)Sc1c(ccc3ccccc13)N2	46%
CC(C)(C)C(CCc1ccc(Cl)cc1)N1CCN(C2CCCCC2)CC1 (centres undefined)	46.4%
COc1ccc(C2=NN(C(=O)c3cc(OC)c(OC)c(OC)c3)C(c3ccc(Cl)cc3)C2)cc1OC (centres undefined)	9.51% (active)
Cc1cc(NCc2cc(Nc3ccnc4cc(Cl)ccc34)ccc2F)nc(N2CCSCC2)n1	-13.8% (active)
N#Cc1c(-c2cccc(Cl)c2)cc(-c2cccc(F)c2)[nH]c1=O	89.4%
O=C(CSc1nnc(-c2ccc(NC(=O)c3cccnc3)cc2)o1)N[C@@H](Cc1ccc(O)cc1)C(=O)O	100%

What follows are compounds tested on UACC-62 melanoma in the same assay as above. Settings: 10 µM unless noted.

SMILES	growth
CCN(CC)c1nc(SCC(=O)Nc2nc3ccc(C)cc3s2)nc(-c2ccccc2)c1C#N	67.9%
Cn1cc(-c2csc(-c3cccc(F)c3)n2)c2cccnc21	-67% [100 µM] (active)
CCN1CCN(c2cc(C)nc(NCc3cc(Nc4ccnc5cc(Cl)ccc45)ccc3F)n2)CC1	86.3%
CSc1n(Cc2ccc3ccccc3c2)c(C)c[n+]1Cc1ccc2ccccc2c1	-56.2% (active)
NC(=N\N=C/c1cccc([N+](=O)[O-])c1)/C(N)=N\N=C/c1cccc([N+](=O)[O-])c1	65%
COc1ccc(-c2csc(C3=C(O)CN(C(C)C)C3=N)n2)cc1OC	97.3%
COc1ccc(-c2ccc3c(c2)sc2nc(-c4ccc(F)cc4)cn23)cc1	65%
Cc1ccc(S(=O)(=O)NCC[C@@H]2C[C@H]2c2cc3ccccc3s2)cc1	68.1%
Cc1cccc(NC(=O)CSc2nc3ccccc3[nH]2)c1	85.1%
C[n+]1cc2cc(C(N)=O)[nH]c3c(=N)c(Cl)c(N)c1c23	78%
CCN(CC)CCCNc1ccc(Nc2ccc(OC)cc2)cc1	95.8%
O=C1C=C[C@]2(C[C@@H](c3cccc(C(F)(F)F)c3)O[C@@H](c3cccc(C(F)(F)F)c3)O2)O1	-38.6% (active)
Cc1nc2c(c(N3CCCc4ccccc43)n1)CCC2	24.3%
Cc1cc(Cl)nc(NCc2cc(Nc3ccnc4cc(Cl)ccc34)ccc2F)n1	70.7%
COc1ccc(NC(=O)CSc2nnc(-c3cc(-c4ccc(S(N)(=O)=O)cc4)nc4ccccc34)n2-c2ccccc2)cc1	65.3%
COc1ccc(-c2nc3ccc4[nH]ncc4c3c3c2CCCC3)cc1B(O)O	47.1%
CC/C=C\C[C@H](O)C/C=C1/C(=O)C=C[C@@H]1C/C=C\CCCCO	-23.3% (active)
O=C(/C=C/c1c(Cl)nc2sccn12)c1nccs1	89.7%
O=c1[nH]ccc2nc(N3CCC(O)CC3)nc(Nc3ccc(N4CCOCC4)cc3)c12	80.3%

SMILES	growth
COc1ccc2c(c1)CCCN2c1c2ccccc2nc2ccccc12	5.34% (active)
COc1ccc(N=C(c2ccccc2)C2C(=O)c3ccccc3C2=O)cc1	63%
Cc1c(O)cc(-c2cnc(N/N=C\c3ccc(Cl)cc3)s2)c(O)c1C	81.6%
NS(=O)(=O)c1ccc(-n2nc(C(=O)N/N=C\c3ccc(F)cc3)cc2-c2ccc(Cl)cc2)cc1	81.8%
CCN1CCN(c2nc(C)cc(NCc3cc(Nc4ccnc5cc(Cl)ccc45)ccc3F)n2)CC1	-49.8% (active)
COc1ccc2[nH]c(O)c(/C=c3/cc4c(c(-c5ccc(F)c(OC)c5)n3)=Nc3ccccc3-4)c2c1	79.8%
CCCCCS(=O)(=O)Nc1ccc(C(=O)O)cc1	98.8%
CN(C)CC1C(=O)O[C@H]2[C@H]1CC/C(COC(=O)c1cc3ccccc3[nH]1)=C\CC[C@@]1(C)O[C@@H]21 (some centres undefined)	-52% (active)
N#CC1=C(c2ccc(Br)cc2)NC(SCC(=O)c2ccc(Br)cc2)NC1=O (centres undefined)	109%
O=c1c2c3c(sc2n2c(-c4cn(-c5ccccc5)nc4-c4ccc(Cl)cc4)nnc2n1Cc1ccccc1)CCCC3	90.6%
COc1cc(/C=C/C(=O)c2cccc(-n3cc(-c4ccccc4)[nH]c3=O)c2)ccc1O	69.8%
CCCCCCCCCOc1c(OC)cc(C2CC(=O)Nc3c2c(C)nn3-c2nc3ccccc3[nH]2)cc1OC (centres undefined)	-62.4% (active)
Cc1ccc2c(c1)Sc1c(ccc3ccccc13)N2	58.9%
CC(C)(C)C(CCc1ccc(Cl)cc1)N1CCN(C2CCCCC2)CC1 (centres undefined)	46.8%
COc1ccc(C2=NN(C(=O)c3cc(OC)c(OC)c(OC)c3)C(c3ccc(Cl)cc3)C2)cc1OC (centres undefined)	31.1%
Cc1cc(NCc2cc(Nc3ccnc4cc(Cl)ccc34)ccc2F)nc(N2CCSCC2)n1	-54.4% (active)
N#Cc1c(-c2cccc(Cl)c2)cc(-c2cccc(F)c2)[nH]c1=O	76.8%
O=C(CSc1nnc(-c2ccc(NC(=O)c3cccnc3)cc2)o1)N[C@@H](Cc1ccc(O)cc1)C(=O)O	92.8%
